# Data as given in the supplement of paper PMC10981050.
# Several values for one entry are separate records, joined by “and”; a condition that tells them apart may be missing. Identical values can stand only once. Counter-ions that a name gives are not always drawn.
# What was measured:
# Assay in all cases: cell viability relative to vehicle control; higher = less cytotoxic
# Settings in all cases: 10 µM
# K562 = test system: K562
# How it was run: (§1)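 After removal of identity-inconsistent compounds, the Selleck bioactive, kinase and epigenetic probe libraries were screened on CRISPR-edited mutant clones and isogenic wild-type clones of four leukaemia lines. Plates were 384-well, each well holding 2000 cells in 50 µL medium and receiving a single 10 µM acoustically dispensed dose. CellTiter-Glo luminescence was read 48 h later, after the supernatant was taken off. Genedata Screener was used to express viability as percent of the on-plate vehicle control.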
# MARIMO = test system: MARIMO
# How it was run: as §1
# MOLM14 = test system: MOLM14
# How it was run: as §1
# OCI-AML2 = test system: OCI-AML2
# How it was run: as §1
SMILES,cell viability (K562; SRSF2 genotype: SRSF2 P95H/wt),cell viability (K562; SRSF2 genotype: SRSF2 wt/wt) [%],cell viability (MARIMO; SRSF2 genotype: SRSF2 P95H/wt) [%],cell viability (MARIMO; SRSF2 genotype: SRSF2 wt/wt) [%],cell viability (MOLM14; SRSF2 genotype: SRSF2 P95H/wt) [%],cell viability (MOLM14; SRSF2 genotype: SRSF2 wt/wt) [%],cell viability (OCI-AML2; SRSF2 genotype: P95H/wt) [%],cell viability (OCI-AML2; SRSF2 genotype: wt/wt) [%]
OC[C@H]1O[C@@](CO)(OC[C@@]2(OC[C@@]3(O[C@H]4O[C@H](CO)[C@@H](O)[C@H](O)[C@H]4O)O[C@H](CO)[C@@H](O)[C@@H]3O)O[C@H](CO)[C@@H](O)[C@@H]2O)[C@@H](O)[C@@H]1O [Nystose],106% and 101%,111,100,101,106,100,106,102
CC1OC(OC2CCC3(C)C(CCC4(C)C3C=CC3=C5CC(C)(C)CCC5(CO)C(O)CC34C)C2(C)CO)C(O)C(OC2OC(CO)C(O)C(O)C2O)C1O (stereo unspecified) [Saikosaponin B2],93.5% and 88.7%,86.8,91.5,106,96.3,95.1,93.9,100
CC(=O)O[C@H]1C(=O)[C@@]2(C)[C@H]([C@H](OC(=O)c3ccccc3)[C@]3(O)C[C@H](OC(=O)[C@H](O)[C@@H](NC(=O)c4ccccc4)c4ccccc4)C(C)=C1C3(C)C)[C@]1(OC(C)=O)CO[C@@H]1C[C@@H]2O [Paclitaxel (Taxol)],24.2% and 40.5%,35.7,7.78,4.98,9.66,2.55,7.7,12.1
Cc1c(C(=O)Nc2ccc(Oc3ccnc4[nH]cc(-c5ccccc5)c34)c(F)c2)c(=O)n(-c2ccc(F)cc2)n1C,75.3% and 86.8%,76.8,84.7,88.2,8.77,13.1,24.8,35.5
COc1cc(C(=O)N2CCC(N3CCN(C)CC3)CC2)ccc1Nc1ncc2c(n1)N(C)c1ccccc1C(=O)N2C,49.8% and 57.1%,61.2,26.9,31.8,16.3,20.6,10.9,21.2
CN1CC[C@@H](c2c(O)cc(O)c3c(=O)cc(-c4ccccc4Cl)oc23)[C@@H]1CO,5.12% and 15.8%,7.55,7.83,3.59,2.24,0.71,1.64,13.3
C/C(=C\C(=O)OCCCCCCCCC(=O)O)C[C@@H]1OC[C@H](C[C@@H]2O[C@H]2[C@@H](C)[C@H](C)O)[C@@H](O)[C@H]1O [Mupirocin],98.8% and 99.8%,101,103,103,97.7,103,100,92
COc1ccc(-c2coc3cc(O)ccc3c2=O)cc1 [Formononetin (Formononetol)],93.6% and 91.7%,86.4,82.4,91.4,99.9,99.6,86.7,80.2
CC#CC(=O)N1CC[C@@H](n2c(=O)n(-c3ccc(Oc4ccccc4)cc3)c3c(N)ncnc32)C1 [ONO-4059 (GS-4059) hydrochloride],91% and 102%,95.7,97.2,107,91.4,95.8,91,88.9
COc1ccc2cc1Oc1ccc(cc1)C[C@H]1c3c(cc4c(c3Oc3cc5c(cc3OC)CCN(C)[C@@H]5C2)OCO4)CCN1C [Cepharanthine],5.44% and 5.78%,3.74,57.9,50.3,25.4,26.7,0.56,8.53
CC(=O)OCOC(=O)CN(CC(=O)OCOC(C)=O)c1ccccc1OCCOc1ccccc1N(CC(=O)OCOC(C)=O)CC(=O)OCOC(C)=O,18.9% and 10.1%,6.38,1.03,0.7,0.2,0.25,2.33,4.73
Oc1ncnc2[nH]ncc12 [Allopurinol (Zyloprim)],99% and 99.5%,104,97.1,98.3,99.3,96,101,104
CCOc1cc(C=O)ccc1OC(C)=O [Ethyl vanillin acetate],103% and 99.2%,102,105,108,96.4,98.5,98,108
COc1ccnc2[nH]cc(C(=O)C(=O)N3CCN(C(=O)c4ccccc4)C[C@H]3C)c12,93.7% and 90.7%,84.5,90,99.2,95.6,90.3,82.2,86.4
CC(=O)NS(=O)(=O)c1ccc(N)cc1 [Sulfacetamide Sodium],96.5% and 94.7%,101,96.3,101,101,101,108,96.6
CO[C@H]1C[C@H](O[C@@H]2/C(C)=C/C[C@@H]3C[C@@H](C[C@]4(CC[C@H](C)[C@@H](C5CCCCC5)O4)O3)OC(=O)[C@@H]3C=C(C)/C(=N/O)[C@H]4OC/C(=C\C=C\[C@@H]2C)[C@]43O)O[C@@H](C)[C@@H]1O [Selamectin],16.6% and 37.1%,27.3,3.71,4.17,38.4,17,10.6,24.5
Cc1noc(NS(=O)(=O)c2ccc(N)cc2)c1C [Sulfisoxazole],106% and 97.9%,107,98.5,104,97.6,103,98.5,104
O=C(Nc1ccc(S(=O)(=O)Nc2ccccc2Cl)c(Cl)c1)c1ccccn1,98.1% and 99%,99.7,95.6,101,97.6,98.3,103,104
C=C1[C@H](CO)[C@@H](O)C[C@@H]1n1cnc2c(=O)[nH]c(N)nc21 [Entecavir hydrate],106% and 109%,106,101,96.7,94.7,106,87.7,94.7

SMILES,cell viability (K562; SRSF2 genotype: SRSF2 P95H/wt),cell viability (K562; SRSF2 genotype: SRSF2 wt/wt) [%],cell viability (MARIMO; SRSF2 genotype: SRSF2 P95H/wt) [%],cell viability (MARIMO; SRSF2 genotype: SRSF2 wt/wt) [%],cell viability (MOLM14; SRSF2 genotype: SRSF2 P95H/wt) [%],cell viability (MOLM14; SRSF2 genotype: SRSF2 wt/wt) [%],cell viability (OCI-AML2; SRSF2 genotype: P95H/wt) [%],cell viability (OCI-AML2; SRSF2 genotype: wt/wt) [%]
NC(=O)c1nc(F)cnc1O [Favipiravir (T-705)],98.6% and 95.8%,95.8,91.7,92.5,89.8,94.8,100,93.2
O=c1ccc2ccc(O)c(O)c2o1 [Daphnetin],79.5% and 82.3%,83.5,75.2,89,84.4,93.2,81.4,86.2
O=C(Nc1c(Cl)cncc1Cl)c1ccc(OC(F)F)c(OCC2CC2)c1 [Roflumilast (Daxas)],96.8% and 106%,105,116,114,105,109,103,96
CCOC(=O)[C@H](CCc1ccccc1)N[C@H]1CS[C@H](c2cccs2)CN(CC(=O)O)C1=O [Temocapril HCl],102% and 101%,98.8,101,113,99.7,102,102,111
CN1CCCC(n2nc(Cc3ccc(Cl)cc3)c3ccccc3c2=O)CC1 (stereo unspecified) [Azelastine hydrochloride (Astelin)],87% and 91%,92.6,88.1,90.3,78.9,88.6,75.9,72.6
CC(C)C[C@H](NC(=O)CNC(=O)c1cc(Cl)ccc1Cl)B(O)O [Ixazomib (MLN2238)],2.07%,3.87,0.76,3.15,0.41,0.47,0.44,1.8
C[C@H]1Oc2cc(cnc2N)-c2c(nn(C)c2C#N)CN(C)C(=O)c2ccc(F)cc21,102% and 95.5%,99.1,91.1,91,119,106,94.9,104
COc1cc(NS(=O)(=O)c2ccc(N)cc2)nc(OC)n1 [SulfadiMethoxine sodium],106% and 100%,111,100,105,106,107,102,118
COc1cc2c(=O)c3c(O)c([C@@H]4O[C@H](CO[C@@H]5OC[C@](O)(CO)[C@H]5O)[C@@H](O)[C@H](O)[C@H]4O)c(O)cc3oc2cc1O [Polygalaxanthone III],99.2% and 105%,98,100,98.8,101,98.4,105,97.3
O=C(O)CCc1ccc(O)cc1O [Hydroumbellic acid],96% and 92.8%,90.8,95.6,104,100,100,93.3,106
O=C(/C=C/c1ccc(CN(CCO)CCc2c[nH]c3ccccc23)cc1)NO [LAQ824 (Dacinostat)],1.15% and 10.3%,2.76,5.99,11.9,0.84,0.58,1.63,2.36
CCC(=O)OCC(=O)[C@@]1(OC(=O)CC)[C@@H](C)C[C@H]2[C@@H]3CCC4=CC(=O)C=C[C@]4(C)[C@@]3(Cl)[C@@H](O)C[C@@]21C [Beclomethasone dipropionate],87.4% and 91.4%,87.7,90,97.8,86,93,105,117
CC(C)c1ccc(NC(=O)Cn2cnc3c2c(=O)n(C)c(=O)n3C)cc1,88.2% and 87.9%,94.4,91,96.1,95.1,96.2,87.5,91
COc1ccc(NS(=O)(=O)c2sc3ccc(Cl)cc3c2C)cc1N1CCNCC1,99.5% and 98.2%,104,100,99.2,96.4,106,87.9,78
COC(=O)C1=COC(OC2OC(CO)C(O)C(O)C2O)C2C(C)CC(=O)C12O (stereo unspecified) [Hastatoside],108% and 101%,107,104,99.3,108,104,99.5,102
NC(=O)[C@H](CCCN=C(N)CCl)NC(=O)c1ccccc1 [Cl-amidine],101% and 98%,95.7,101,97.2,98.4,99,111,102
C[C@H]1c2cccc(O)c2C(O)=C2C(=O)[C@]3(O)C(O)=C(C(N)=O)C(=O)[C@@H](N(C)C)[C@@H]3[C@@H](O)[C@@H]21 [Doxycycline],82.7% and 74.8%,79.9,91.8,91.3,102,99.5,88.2,96.2
CO/N=C(/C(=O)N[C@@H]1C(=O)N2C(C(=O)OCOC(=O)C(C)(C)C)=C(C)CS[C@H]12)c1csc(N)n1 [Cefetamet pivoxil hydrochloride],95.8% and 97%,102,95,104,92.5,103,107,98.1
